Bioassay records from PubChem BioAssay.
Cycloheximide cs: Cycloheximide Counterscreen for Small Molecule Inhibitors of Shiga Toxin; cell reporter, cycloheximide protein synthesis inhibition counterscreen; max response, %; 12% of 300,000 active; AID 2314, 2010; in the data active = max response mostly above about 13%, no sharp cut-off; inactive = mostly below about 14%; also: read at 38.3 µM for the half of the compounds with a filed dose
NS1 function inh: qHTS Assay for Inhibitors of Influenza NS1 Protein Function | Potency, µM (highest dose often 46.1 µM) | 0.4% of 270,000 active | AID 2326, 2010; calls by dose curve; also: actives are rising curves; nearly all actives have a fitted effect of over 50% in size
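In this qHTS, NS1 from influenza A is expressed in budding yeast, where it slows growth. Cells are switched from glucose to 2% galactose medium (pH 6.0, -URA), treated with compound, and growth recovery is read at OD600.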
Pf growth 48h: Primary qHTS for delayed death inhibitors of the malarial parasite plastid, 48 hour incubation; Potency, µM (series often up to 28.7 µM), usual class: inhibitors; 5.9% of 310,000 active; P. falciparum luciferase growth in erythrocytes, 48 h; AID 504832, 2011
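Firefly luciferase activity from engineered P. falciparum reports growth; inhibitors lower the luminescent signal. Cultures contained 2% hematocrit erythrocytes at 0.1% final parasitemia.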
Sm TGR inh: qHTS Assay for the Inhibitors of Schistosoma Mansoni Peroxiredoxins; Schistosoma mansoni thioredoxin glutathione reductase (TGR), Q962Y6; purified TGR, DTNB reduction, TNB absorbance 405 nm; Potency, µM (series often up to 114 µM), usual class: inhibitors; 3% of 360,000 active; also: nearly all actives have a fitted effect of over 60% in size
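TGR 20 nM + NADPH 100 uM (dispensed conc.), cpd preinc 15 min RT; start with NADPH (500 uM addition) then DTNB (15 mM addition). Kinetic TNB absorbance, 405 nm filter. Four-parameter Hill fit across titration.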
Shiga inhibitor: A qHTS for Small Molecule Inhibitors of Shiga Toxin. Vero cells, Shiga toxin protein synthesis inhibition reporter. inhibition, % at 38.7 µM. 9.2% of 290,000 active; in the data active = inhibition mostly above about 28%, no sharp cut-off; inactive = mostly below about 43%
Pf growth 96h: Primary qHTS for delayed death inhibitors of the malarial parasite plastid, 96 hour incubation | Potency, µM (titrated, usually from 28.7 µM), most hits filed as inhibitors | 6.9% of 320,000 active | AID 504834, 2011 | P. falciparum luciferase reporter growth, 96 h
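Two-generation exposure (96 h) targets delayed-death phenotype. Reporter parasites carrying integrated firefly luciferase, in red cells at 2% hematocrit and 0.05% parasitemia final, kept at 37 C, 5% CO2; luminescence loss indicates inhibition.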
Large screens that a line does not name were inactive. Hits are enriched below; roughly 21% of the tested compounds scored in any of these assays. Unless noted, calls follow the shape of the dose curve; as a rule, active = well fitted curve in the direction sought with a large enough effect; inconclusive = small, poorly fitted or top-dose-only effect, or another doubt; inactive = no such curve, though single readings can be large; an effect the other way counts as inactive or inconclusive.

C/C(=N\NC(=O)c1ccco1)c1ccc(C(=O)O)s1	Cycloheximide cs 50.4, Shiga inhibitor 79.8
C/C(=N/NS(=O)(=O)c1ccc(Br)cc1)c1ccc(NC(=O)c2ccc(C)o2)cc1	Cycloheximide cs 48, Shiga inhibitor 78
Cc1oc(-c2ccccc2)nc1C(=O)OCC(=O)NCc1ccccc1	none (no result: Cycloheximide cs, NS1 function inh, Shiga inhibitor)
Cc1onc(COc2ccccc2O)c1Br	Cycloheximide cs 18
COc1cc(Cl)c(NC(=O)CN(C)S(=O)(=O)c2ccc3c(c2)CCCC(=O)N3)c(OC)c1	none (no result: Cycloheximide cs, NS1 function inh, Pf growth 48h, Shiga inhibitor, Pf growth 96h)
Cc1cccc(-c2nc3ccccc3c(=O)n2N)c1	none
Cc1[nH]c2ccccc2c1C(=O)COC(=O)C1CC(=O)N(Cc2ccco2)C1 (configuration not stated)	NS1 function inh inconclusive
CC(C)(CO)CNC(=O)CC1C(=O)NCCN1CC(c1ccccc1)c1ccccc1 (configuration not stated)	Sm TGR inh inconclusive
CCn1c(CC(=O)Nc2ccccc2F)nnc1SCC(=O)Nc1nncs1	none
Cc1cc(C(=O)COc2ccc(Cl)cc2Br)c(C)n1C	Cycloheximide cs 21.6
O=C(O)c1ccc(NC(=O)c2ccccc2NC(=O)c2cccc(Br)c2)cc1	none (no result: Shiga inhibitor)
C=CC[C@@H]1/C=C(\C)C[C@H](C)C[C@H](OC)[C@H]2O[C@@](O)(C(=O)C(=O)N3CCCC[C@H]3C(=O)O[C@H](/C(C)=C/[C@@H]3CC[C@@H](O)[C@H](OC)C3)[C@H](C)[C@@H](O)CC1=O)[C@H](C)C[C@@H]2OC	Pf growth 48h 1.69µM, Pf growth 96h 1.51µM (no result: NS1 function inh, Sm TGR inh)
NC(=O)c1cccc(-c2noc(-c3ccccc3F)n2)c1	Pf growth 48h inconclusive, Pf growth 96h inconclusive (no result: Cycloheximide cs, NS1 function inh, Shiga inhibitor)
Cc1ccc(-c2cc(C(=O)N/N=C/c3ccoc3)c3ccccc3n2)cc1	Pf growth 96h 9.3µM
COc1ccc2cc(C(=O)C3CCCN(Cc4cnc(C)s4)C3)ccc2c1 (configuration not stated)	Pf growth 48h inconclusive, Pf growth 96h inconclusive
CCOC(=O)N1CCN(C(=O)c2cc3c(s2)-c2ccccc2OC3)CC1	Pf growth 96h 8.28µM
C/C(=N\NC(=O)c1cc(C)oc1C)c1ccc2ccccc2c1	none
CCC(C)(C)NC(=O)C(c1ccc(F)cc1)N(Cc1ccc(OC)cc1)C(=O)c1cnccn1 (configuration not stated)	Cycloheximide cs 31, Pf growth 48h inconclusive, Shiga inhibitor 60, Pf growth 96h inconclusive
O=C(NCc1ccncc1)c1nc(-c2cccs2)no1	none (no result: NS1 function inh)
Cc1cccn2c(=O)c3c(nc12)N1CCCCC1C1(C3)C(=O)N(C)C(=O)N(C)C1=O (configuration not stated)	Pf growth 48h inconclusive, Pf growth 96h 2.94µM
CCOC(=O)c1c(C)[nH]c(C)c1S(=O)(=O)N1CCN(c2cccc(C)c2)C(C)C1 (configuration not stated)	none
CCCCOc1ccc(OCCNC(=O)c2ccco2)cc1	Pf growth 48h 9.28µM, Shiga inhibitor 57.5, Pf growth 96h inconclusive
CN(C)CCSCCO	none (no result: Cycloheximide cs, Pf growth 48h, Sm TGR inh, Shiga inhibitor, Pf growth 96h)
COCCN(C(=O)CC1C(=O)NCCN1CC(c1ccccc1)c1ccccc1)C(C)C (configuration not stated)	Pf growth 48h inconclusive, Sm TGR inh inconclusive, Pf growth 96h 10µM
CSC1=NC(=O)/C(=C/c2ccc(SC)cc2)S1	Cycloheximide cs 30.8 (no result: NS1 function inh)
C=CCNC(=O)c1c(Br)cnn1-c1ccc(C)cc1	Cycloheximide cs 45.0, Shiga inhibitor 58.7
Cn1c(=O)c2cn3c(c2n(C)c1=O)C(c1ccccc1)CC(c1ccccc1)=N3 (configuration not stated)	Cycloheximide cs 38, Pf growth 48h inconclusive, Sm TGR inh 13µM, Shiga inhibitor 105
COc1ccc(CNC(=O)C[C@H]2C(=O)N(C3CCCCC3)C[C@@H]2Cc2ccccc2)cc1	Pf growth 96h 12µM
COC(=O)c1ccccc1C(=O)c1cccc2ccccc12	none
